From PubChem BioAssay
Several values for one entry are separate records, joined by “and”; a condition that tells them apart may be missing. Equal values may be shown once. Inconclusive results are not listed. For some of these results: Potency and affinity values are given separately. Activity calls are given as the source filed them. Unless noted, the rule behind the calls is not given here.

What was measured:
[1] = differential killing of epithelial or mesenchymal cells, primary screen, imaging, PC-3E GFP, TEM4-18 mCherry, co-culture (AID 1345086;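 active = compounds killing one labelled cell type while sparing the other, by normalised counts and ratio limits, not self-fluorescent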;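 for all read-outs here: cells exposed to compound for 72 h before imaging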;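 for red/green cell ratio (normalised): normalised mesenchymal count divided by normalised epithelial count so high means epithelial killing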); settings: imaging cell counts, at 1 µM; for red/green cell ratio (normalised): actives lie on both sides
[2] = system: Aerobactin synthetase IucA (Klebsiella pneumoniae hvKP1); test: Biochemical IucA enzyme inhibition primary screen of the Spectrum library (AID 1346200); settings: malachite green pyrophosphate, A620, at 8 µM, stronger effect = lower value;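 note: 100% = wells without compound and 0% = wells lacking enzyme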
[3] = biological target: Mitogen-activated protein kinase 7 (Homo sapiens) (UniProt Q13164); test: ERK5 transactivation activators in reporter cells, primary screen, cell-based, HTS (AID 1508626;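 active = luciferase signal above three times the same-plate solvent-only control wells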;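 note: luciferase driven by Gal4-ERK5 fusion binding five Gal4 sites before minimal TATA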); settings: HeLa Gal4-ERK5 transactivation, 18 h, at 5 µM, stronger effect = higher value
Chain of Mitogen-activated protein kinase 7 (Homo sapiens) (Q13164 whole entry, looked up, the tested form may be a part): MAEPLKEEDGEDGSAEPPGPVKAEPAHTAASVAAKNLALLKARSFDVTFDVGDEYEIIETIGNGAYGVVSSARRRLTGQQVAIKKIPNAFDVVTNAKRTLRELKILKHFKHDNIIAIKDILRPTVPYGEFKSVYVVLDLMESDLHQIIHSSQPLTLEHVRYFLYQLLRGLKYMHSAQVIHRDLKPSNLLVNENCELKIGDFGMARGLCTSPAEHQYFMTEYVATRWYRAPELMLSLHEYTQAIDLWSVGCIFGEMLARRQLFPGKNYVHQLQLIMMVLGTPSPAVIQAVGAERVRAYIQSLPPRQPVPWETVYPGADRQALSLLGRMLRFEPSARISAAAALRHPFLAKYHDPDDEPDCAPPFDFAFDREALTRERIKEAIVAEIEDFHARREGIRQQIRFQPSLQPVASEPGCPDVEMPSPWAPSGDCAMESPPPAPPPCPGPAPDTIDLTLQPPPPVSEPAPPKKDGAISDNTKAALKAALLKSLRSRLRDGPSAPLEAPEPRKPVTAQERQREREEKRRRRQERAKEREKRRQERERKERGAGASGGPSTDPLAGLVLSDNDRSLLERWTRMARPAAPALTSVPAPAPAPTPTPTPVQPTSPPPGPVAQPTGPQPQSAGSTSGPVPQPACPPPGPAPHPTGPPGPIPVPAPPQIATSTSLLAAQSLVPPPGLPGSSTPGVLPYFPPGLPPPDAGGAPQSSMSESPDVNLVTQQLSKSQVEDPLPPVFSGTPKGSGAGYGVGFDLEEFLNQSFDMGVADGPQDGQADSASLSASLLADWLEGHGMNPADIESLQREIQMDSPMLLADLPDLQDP

[4] = biological target: ATP-dependent translocase ABCB1 (Homo sapiens) (UniProt P08183); test: MDR1 (ABCB1) efflux transporter inhibition, cell-based (AID 377; in the data active = fluorescence slope change above about 50%); settings: MDR1-expressing cells, fluorescent substrate accumulation slope; stronger effect = higher value; concentration not given here
Chain of ATP-dependent translocase ABCB1 (Homo sapiens) (P08183 whole entry, looked up): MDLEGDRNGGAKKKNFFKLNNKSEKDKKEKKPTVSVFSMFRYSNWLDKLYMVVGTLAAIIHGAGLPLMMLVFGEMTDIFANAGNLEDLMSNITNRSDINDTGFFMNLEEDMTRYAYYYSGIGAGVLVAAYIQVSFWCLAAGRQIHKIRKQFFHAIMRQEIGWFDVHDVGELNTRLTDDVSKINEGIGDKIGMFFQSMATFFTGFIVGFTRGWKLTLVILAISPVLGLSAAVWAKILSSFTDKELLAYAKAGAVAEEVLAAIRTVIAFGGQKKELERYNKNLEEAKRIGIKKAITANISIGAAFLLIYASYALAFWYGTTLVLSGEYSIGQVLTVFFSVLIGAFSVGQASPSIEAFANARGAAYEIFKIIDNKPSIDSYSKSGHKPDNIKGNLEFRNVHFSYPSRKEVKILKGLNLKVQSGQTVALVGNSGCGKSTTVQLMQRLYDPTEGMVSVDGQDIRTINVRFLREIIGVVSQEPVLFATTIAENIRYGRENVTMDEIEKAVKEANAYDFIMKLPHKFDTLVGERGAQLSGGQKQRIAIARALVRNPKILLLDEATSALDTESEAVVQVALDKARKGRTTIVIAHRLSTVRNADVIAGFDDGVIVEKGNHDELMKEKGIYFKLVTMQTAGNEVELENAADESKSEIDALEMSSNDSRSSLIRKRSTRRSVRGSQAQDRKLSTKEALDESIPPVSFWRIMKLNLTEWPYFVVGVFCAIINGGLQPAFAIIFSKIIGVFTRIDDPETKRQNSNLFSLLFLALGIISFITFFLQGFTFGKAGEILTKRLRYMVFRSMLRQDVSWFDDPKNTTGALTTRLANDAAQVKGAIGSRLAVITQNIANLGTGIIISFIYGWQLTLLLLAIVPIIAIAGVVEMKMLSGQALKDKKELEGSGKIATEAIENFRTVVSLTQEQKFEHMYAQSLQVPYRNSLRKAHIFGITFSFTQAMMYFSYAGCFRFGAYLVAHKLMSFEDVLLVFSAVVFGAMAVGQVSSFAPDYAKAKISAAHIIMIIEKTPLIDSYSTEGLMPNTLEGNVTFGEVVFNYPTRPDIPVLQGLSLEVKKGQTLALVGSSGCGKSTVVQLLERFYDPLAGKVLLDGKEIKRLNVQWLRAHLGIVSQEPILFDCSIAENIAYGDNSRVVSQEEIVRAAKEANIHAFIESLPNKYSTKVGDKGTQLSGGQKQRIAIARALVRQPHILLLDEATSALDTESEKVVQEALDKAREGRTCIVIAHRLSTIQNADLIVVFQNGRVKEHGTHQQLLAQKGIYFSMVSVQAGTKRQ

[5] = hESC survival regulators, cell-based (AID 493140); settings: human embryonic stem cell survival screen; stronger effect = higher value;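 note: cells exposed to compounds for four days before counting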
[6] = liver-stage malaria parasite growth inhibition, primary screen, cell-based, HepG2, luciferase luminescence, HepG2 viability (AID 624349; in the data active = parasite load remaining mostly below about 12%, no sharp cut-off; inactive = mostly above about 10%;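 note: 100% = mean of DMSO negative control wells on the same plate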); settings: P. berghei liver stage in HepG2, luciferase luminescence, concentration not given here; parasite load remaining: stronger effect = lower value; viability: measured here: HepG2 viability without parasites
[7] = circadian clock period modulators, cell-based, LOPAC library, luminescence reporter (AID 2774); settings: circadian reporter cells, at 7 µM, actives lie on both sides;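 note: values are relative to mean of DMSO wells on each plate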
[8] = system: Hepatitis C virus NS3 helicase; test: HCV NS3 helicase inhibitors, primary screen, biochemical, fluorescence polarization, LOPAC1280 library (AID 687035; in the data active = inhibition above about 37%); settings: Purified HCV NS3 helicase, Cy5-dT15 ssDNA binding fluorescence polarization; stronger effect = higher value; concentration not given here
[9] = Cy5 fluorescence quenching or enhancement artefacts, artefact control for HCV NS3 helicase inhibitor project, biochemical, LOPAC1280 (AID 687037); settings: Cy5-DNA-NS3h complex fluorescence interference counterscreen
[10] = system: Aerobactin synthetase IucA (Klebsiella pneumoniae); test: IucA aerobactin synthetase inhibitors, biochemical, Tocris library, absorbance (AID 1345561); settings: purified IucA enzyme assay, absorbance (OD) read-out; stronger effect = lower value;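 tested at 8 µM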;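 note: 100% = enzyme without compound and 0% = no enzyme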
[11] = system: Aerobactin synthetase IucA (Klebsiella pneumoniae, hypervirulent); test: IucA enzyme inhibition, biochemical, LOPAC library, absorbance readout (AID 1346212); settings: IucA enzyme assay, absorbance (OD) readout; stronger effect = lower value;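 tested at 8 µM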;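 note: 100% = no compound wells and 0% = no enzyme wells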
[12] = sensitizers of A549 cells to miR-34 induction, primary screen, imaging, A549 dox-inducible miR-34, nuclei and caspase counts (AID 1347080;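 active = compounds whose cell count with miR-34 switched on is under 0.7 times the count with it off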); settings: A549 miR-34 inducible, Hoechst nuclei count, 48 h
[13] = phospholipid biosynthesis inhibitors in animal cells, primary screen, cell-based, LOPAC library, screen 4 (AID 1347384); settings: phospholipid biosynthesis inhibition screen, at 10 µM
[14] = viability rescue of complex I mutant cybrids, primary screen, cell-based, galactose medium, ATP luminescence (AID 1645843;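 active = z-score of at least 1.8 in each of two replicates, scored against plate mean and spread of sample wells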;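 note: positive z means more ATP and so rescue of galactose-driven cybrid death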); settings: complex I mutant cybrid cells, 72 h, stronger effect = higher value
[15] = biological target: NAD(+) hydrolase SARM1 (Homo sapiens) (UniProt Q6SZW1); test: SARM1 TIR NADase inhibitors, cell lysate, NAD-Glo luminescence (AID 1508614;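 active = compound whose remaining NAD level is above about 45 nM, limit read from the data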;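 note: higher remaining NAD means stronger inhibition of SARM1 NADase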); settings: SAM-TIR HEK293T lysate NADase, at 1 µM, stronger effect = higher value
Chain of NAD(+) hydrolase SARM1 (Homo sapiens) (Q6SZW1 whole entry, looked up): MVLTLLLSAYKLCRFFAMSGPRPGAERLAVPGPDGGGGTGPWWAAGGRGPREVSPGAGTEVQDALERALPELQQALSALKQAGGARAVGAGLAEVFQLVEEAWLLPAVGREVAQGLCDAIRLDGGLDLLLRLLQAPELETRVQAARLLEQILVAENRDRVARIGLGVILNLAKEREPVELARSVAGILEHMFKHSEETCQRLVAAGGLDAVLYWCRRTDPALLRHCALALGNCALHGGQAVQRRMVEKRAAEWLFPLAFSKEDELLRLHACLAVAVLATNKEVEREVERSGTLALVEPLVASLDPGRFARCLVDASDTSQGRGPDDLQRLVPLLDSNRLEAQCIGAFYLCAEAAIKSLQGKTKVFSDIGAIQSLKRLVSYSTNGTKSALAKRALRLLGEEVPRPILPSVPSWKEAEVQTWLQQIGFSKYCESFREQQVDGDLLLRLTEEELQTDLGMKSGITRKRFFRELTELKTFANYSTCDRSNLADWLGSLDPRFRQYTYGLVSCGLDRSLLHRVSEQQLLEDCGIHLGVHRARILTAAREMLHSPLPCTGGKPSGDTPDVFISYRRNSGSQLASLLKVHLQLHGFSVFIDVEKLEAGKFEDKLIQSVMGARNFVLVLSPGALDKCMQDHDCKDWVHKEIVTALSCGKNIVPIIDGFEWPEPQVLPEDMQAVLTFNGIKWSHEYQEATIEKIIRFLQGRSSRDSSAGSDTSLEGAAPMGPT

[16] = suppressors of polyQ aggregation in yeast, 75Q-TubU reporter (AID 1593); settings: Yeast 75Q polyglutamine aggregation reporter
[17] = rescue of polyQ-huntingtin neuronal dysfunction in worms, whole organism, C. elegans mechanosensory neurons, N-terminal huntingtin (AID 1599); settings: touch response, stronger effect = higher value
[18] = inhibitors of mitochondrial cytochrome c release, biochemical, purified mitochondria (AID 1603); settings: stronger effect = lower value;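 note: mouse liver mitochondria challenged with calcium chloride; signal normalized to the plate average as 100%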
[19] = inhibitors of polyQ protein aggregation (AID 1604); settings: polyglutamine-induced protein aggregation inhibition assay; stronger effect = higher value; tested at 2.5 µM
[20] = enhancers of glutamate uptake in motor neurons, MN-1 cell line (AID 1612); settings: MN-1 motor neuron cells, stronger effect = higher value;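 note: tested at 1 µM final; 0% = mean of DMSO vehicle wells on each plate; positive means more glutamate uptake than control and negative means less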
[21] = reducers of polyQ inclusions in PC12 cells, cell-based, NGF-treated PC12, GFPQ80 (AID 1614); settings: PC12 NGF-treated GFP-polyQ80 inclusion reduction;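 note: lower means fewer inclusions and 0 means no inclusions at all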
[22] = suppressors of polyglutamine aggregation in yeast, 75Q-TubH (AID 1616); settings: S. cerevisiae 75Q-TubH polyglutamine aggregation suppression; stronger effect = higher value
[23] = measured here: epithelial PC-3E GFP cell survival
[24] = measured here: mesenchymal TEM4-18 mCherry cell survival
[25] = measured here: relative caspase fold change +Dox/-Dox
[26] = measured here: total cells with miR-34 induction, stronger effect = lower value
[27] = measured here: total cells without miR-34 induction

Question: With `CC(=O)O[C@H]1C[C@@H](OC(C)=O)C(C)(C)C2C[C@@H](OC(C)=O)[C@]3(C)C(CC[C@@]4(C)[C@H](c5ccoc5)C(=O)[C@H]5O[C@]543)[C@]21C` (some centres not stated) as the compound, how does the red/green cell ratio (normalised) [1] read?
Answer: The red/green cell ratio (normalised) was 1.03 (inactive).

Question: What about the normalised cell number [1, 23] of the same compound?
Answer: Its normalised cell number is 1.08.

Question: And the normalised cell number [1, 24]?
Answer: Its normalised cell number is 1.12.

Question: What about the activity remaining [2] of the same compound?
Answer: Its activity remaining is 109% (inactive).

Question: What about the luciferase signal [3] of the same compound?
Answer: Its luciferase signal is 132 AU (active).

Question: For `COc1cc2c(c(OC)c1OC)-c1ccc(O)c(=O)cc1C(N)CC2` (configuration not stated), which fluorescence slope change [4] is on record?
Answer: Its fluorescence slope change is 63.7% (active).

Question: What about the survival [5] of the same compound?
Answer: Its survival is 6 (inactive).

Question: And the parasite load remaining [6]?
Answer: Its parasite load remaining is 59.8% (inactive).

Question: What about the viability [6] of the same compound?
Answer: Its viability is 94.7%.

Question: What about the red/green cell ratio (normalised) [1] of the same compound?
Answer: The red/green cell ratio (normalised) was 0.78 (inactive).

Question: What about the normalised cell number [1, 23] of the same compound?
Answer: The normalised cell number was 1.21.

Question: What about the normalised cell number [1, 24] of the same compound?
Answer: The normalised cell number was 0.95.

Question: With `Cc1[nH]c2ccc(O)cc2c1CCN` as the compound, how does the period change [7] read?
Answer: The period change was 0.13 h (inactive).

Question: And the inhibition [8]?
Answer: The inhibition was -6% (inactive).

Question: And the fluorescence ratio (interference) [9]?
Answer: Its fluorescence ratio (interference) is 0.9 (inactive).

Question: What about the remaining activity [10] of the same compound?
Answer: Its remaining activity is 104% (inactive).

Question: And the remaining activity [11]?
Answer: Its remaining activity is 118% (inactive).

Question: And the fold change ([12]; stronger effect = lower value)?
Answer: The fold change was 1.04 (inactive) and 1.02 (inactive).

Question: And the fold change [12, 25]?
Answer: Its fold change is 0.914 and 0.703.

Question: And the cell count [12, 26]?
Answer: The cell count was 10800 and 9460.

Question: What about the cell count [12, 27] of the same compound?
Answer: Its cell count is 10400 and 9310.

Question: And the outcome [13]?
Answer: Its outcome is “inactive”.

Question: And the z-score [14]?
Answer: Its z-score is 0.345 (inactive) and -0.12 (inactive).

Question: With `CCC1(CC)C(=O)NC(=O)NC1=O` as the compound, how does the red/green cell ratio (normalised) [1] read?
Answer: Its red/green cell ratio (normalised) is 0.85 (inactive).

Question: What about the normalised cell number [1, 23] of the same compound?
Answer: Its normalised cell number is 0.92.

Question: And the normalised cell number [1, 24]?
Answer: The normalised cell number was 0.78.

Question: And the remaining NAD [15]?
Answer: Its remaining NAD is 10 nM (inactive).

Question: Which results are given for `CCCN(CCC)C1Cc2cc(OC)c(OC)cc2C1`?
Answer: period change [7]: -0.045 h (inactive); inhibition [8]: -2% (inactive); fluorescence ratio (interference) [9]: 1 (inactive); remaining activity [10]: 120% (inactive); remaining activity [11]: 106% (inactive); fold change ([12]; stronger effect = lower value): 0.979 (inactive) and 0.907 (inactive); fold change [12, 25]: 0.924 and 0.563; cell count [12, 26]: 9280 and 9110; cell count [12, 27]: 9480 and 10000; outcome [13]: inactive; z-score [14]: 0.43 (inactive) and 0.01 (inactive)

Question: What does the source list for `NCCc1c[nH]c2ccc(C(N)=O)cc12`?
Answer: period change [7]: -0.055 h (inactive); inhibition [8]: -3% (inactive); fluorescence ratio (interference) [9]: 1 (inactive); remaining activity [10]: 111% (inactive); remaining activity [11]: 90% (inactive); fold change ([12]; stronger effect = lower value): 0.977 (inactive) and 0.883 (inactive); fold change [12, 25]: 1.26 and 0.923; cell count [12, 26]: 10000 and 7810; cell count [12, 27]: 10300 and 8850; outcome [13]: inactive; z-score [14]: 0.31 (inactive) and 0.705 (inactive)

Question: Which results are given for `CO[C@H]1[C@H](O)[C@@H](O[C@H]2CC[C@]3(C=O)C4CC[C@]5(C)[C@@H](C6=CC(=O)OC6)CC[C@]5(O)C4CC[C@@H]3C2)O[C@@H](C)[C@@H]1O` (some centres not stated)?
Answer: score [16]: 1.12; rescue above control [17]: -6.49; cytochrome c release ratio [18]: 1.41; inhibition of aggregation [19]: 0%; glutamate uptake change [20]: 3.74%; inclusion score [21]: 0.5; aggregation suppression score [22]: 1.22; parasite load remaining [6]: 56.4% (inactive); viability [6]: 41.4%; red/green cell ratio (normalised) [1]: 0.18 (inactive); normalised cell number [1, 23]: 0.18; normalised cell number [1, 24]: 0.03

Question: Which period change [7] does the source give for `CCOC(=O)c1ncn2c1[C@@H]1CCCN1C(=O)c1cc(OC)ccc1-2` here?
Answer: The period change was -0.11 h (inactive).

Question: And the inhibition [8]?
Answer: Its inhibition is 0% (inactive).

Question: What about the fluorescence ratio (interference) [9] of the same compound?
Answer: Its fluorescence ratio (interference) is 1 (inactive).

Question: And the remaining activity [10]?
Answer: Its remaining activity is 125% (inactive).

Question: What about the remaining activity [11] of the same compound?
Answer: Its remaining activity is 110% (inactive).

Question: And the fold change ([12]; stronger effect = lower value)?
Answer: The fold change was 1.04 (inactive) and 0.964 (inactive).

Question: What about the fold change [12, 25] of the same compound?
Answer: Its fold change is 0.593 and 0.443.

Question: And the cell count [12, 26]?
Answer: The cell count was 9220 and 8750.

Question: What about the cell count [12, 27] of the same compound?
Answer: Its cell count is 8880 and 9080.

Question: What about the outcome [13] of the same compound?
Answer: The outcome was “inactive”.

Question: What about the z-score [14] of the same compound?
Answer: The z-score was 0.505 (inactive) and 0.115 (inactive).

Question: For `O=C(O)CCCO`, which parasite load remaining [6] is on record?
Answer: Its parasite load remaining is 64.2% (inactive).

Question: What about the viability [6] of the same compound?
Answer: Its viability is 92.7%.

Question: What about the red/green cell ratio (normalised) [1] of the same compound?
Answer: Its red/green cell ratio (normalised) is 1 (inactive).

Question: And the normalised cell number [1, 23]?
Answer: The normalised cell number was 0.91.

Question: And the normalised cell number [1, 24]?
Answer: The normalised cell number was 0.91.

Question: What about the fold change ([12]; stronger effect = lower value) of the same compound?
Answer: The fold change was 0.926 (inactive).

Question: And the fold change [12, 25]?
Answer: The fold change was 0.797.

Question: And the cell count [12, 26]?
Answer: Its cell count is 11100.

Question: And the cell count [12, 27]?
Answer: The cell count was 11900.

Question: And the remaining NAD [15]?
Answer: The remaining NAD was 10 nM (inactive).
